# Screening data from PubChem.
# This is a sample that favours compounds with a hit; in the whole collection about 0.38% have one here.
# TRb-SRC2 inh: qHTS for Inhibitors of the Interaction of Thyroid Hormone Receptor and Steroid Receptor Coregulator 2. Thyroid hormone receptor beta (Homo sapiens), P10828. Potency, µM (series often up to 106 µM), without a hit: at the top dose activity change, negative = inhibition, usual class: inhibitors. TRbeta-SRC2 peptide binding, fluorescence polarization; receptor liganded with 1 µM T3. AID 1469, 2008. 280,000 compounds, 0.065% hits;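 also: potency is read from the fitted curve at half-maximal effect; plate controls were bound peptide for no effect and peptide without receptor for full effect; nearly all actives have a fitted effect of over 50% in size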
#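 Each compound concentration gave % activity, normalized to unbound and bound Texas Red SRC2 controls, from polarization read after 5 hr ambient incubation with T3-loaded human TRb LBD.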
# USP2a inh: qHTS Assay for Inhibitors of Ubiquitin-specific Protease USP2a Using CHOP2 as the Reporter; Ubiquitin carboxyl-terminal hydrolase 2 (Homo sapiens), O75604; USP2 core, Ub-CHOP2 coupled fluorogenic reporter, 485/531; Potency, µM (titrated, usually from 38.3 µM), for the others: at the top dose activity change, negative = inhibition, usual class: inhibitors; 330,000 compounds, 0.01% hits;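 also: potency is read from the fitted curve at half-maximal effect; plate controls were DMSO wells for no effect and full inhibition by NEM control for full effect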
#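 Deubiquitinase activity read as fluorescence (485/531 nm) after Ub-CHOP2 cleavage activates the enterokinase reporter on its substrate; USP2 core 10nM, Ub-CHOP2 and substrate 25nM each, 30min compound preincubation then 60min RT; data normalized to NEM, curves fitted.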
# TSHR antag: Antagonists of the Thyroid Stimulating Hormone Receptor: HTS campaign; Thyrotropin receptor (Homo sapiens), P16473; TSHR-expressing cells, TSH-stimulated cAMP HTRF, 2 h; active compounds read low; activity change, negative = inhibition, % at 11.5 µM; 330,000 compounds, 0.2% hits;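 active = activity change below a set negative limit, meaning inhibition stronger than a set level, cut at about -70% in these data; inconclusive = activity change between two set negative limits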; also: % is scaled to controls: 0 for no effect and ±100 for the full control effect
# Target sequence (P16473 whole entry, looked up): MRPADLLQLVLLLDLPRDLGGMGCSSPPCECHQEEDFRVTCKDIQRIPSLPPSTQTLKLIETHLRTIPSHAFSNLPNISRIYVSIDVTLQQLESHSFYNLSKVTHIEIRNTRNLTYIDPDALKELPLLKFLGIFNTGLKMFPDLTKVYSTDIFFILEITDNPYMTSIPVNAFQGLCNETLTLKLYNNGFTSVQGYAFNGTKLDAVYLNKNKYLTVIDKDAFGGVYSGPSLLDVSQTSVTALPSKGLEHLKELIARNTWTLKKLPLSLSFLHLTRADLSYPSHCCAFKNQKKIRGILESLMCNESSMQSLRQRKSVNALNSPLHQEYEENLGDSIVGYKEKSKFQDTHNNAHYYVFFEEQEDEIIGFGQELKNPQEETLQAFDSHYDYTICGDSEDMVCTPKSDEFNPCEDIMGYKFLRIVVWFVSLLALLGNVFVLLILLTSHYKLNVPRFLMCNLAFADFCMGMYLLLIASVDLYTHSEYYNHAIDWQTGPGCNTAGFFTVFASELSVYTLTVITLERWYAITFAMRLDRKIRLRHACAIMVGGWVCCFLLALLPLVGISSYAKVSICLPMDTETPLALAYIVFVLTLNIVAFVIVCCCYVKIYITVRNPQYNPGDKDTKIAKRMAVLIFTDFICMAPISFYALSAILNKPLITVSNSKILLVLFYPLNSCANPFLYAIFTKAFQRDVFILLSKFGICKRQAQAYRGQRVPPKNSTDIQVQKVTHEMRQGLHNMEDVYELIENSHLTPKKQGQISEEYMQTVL
#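 Cell-based HTRF cAMP assay; TSHR cells + compound, TSH EC80 (4nM final), 2 h, 37 deg C. Lysis with anti-cAMP cryptate and cAMP-d2, 30 min RT, read 665/620 nm.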
# CBFb-RUNX1 inh: qHTS Assay for Compounds Blocking the Interaction Between CBF-beta and RUNX1 for the Treatment of Acute Myeloid Leukemia. Runt-related transcription factor 1 (Homo sapiens) + Core-binding factor subunit beta …. AlphaScreen CBFb-His/RUNX1-biotin binding, biochemical. Potency, µM (doses to about 59.8 µM), for the others: at the top dose activity, negative = inhibition, usual class: inhibitors. 230,000 tested, under 10 active; also: % of control where 0% means no effect
#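 AlphaScreen binding: CBFb-His and RUNX1-biotin (30 nM each) preincubated 20 min, compound added for 15 min, then nickel and streptavidin beads for 90 min, all at room temperature. Disruption of the interaction by any mechanism counts as activity.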
# TexasRed fluor: Total Fluorescence Counterscreen for Inhibitors of the Interaction of Thyroid Hormone Receptor and Steroid Receptor Coregulator 2 | TRb/SRC2 Texas Red total fluorescence interference | Potency, µM (series often up to 106 µM), for inactives: at the top dose fluorescence change, negative = quenching | 280,000 compounds, 0.29% hits; active = well fitted curve in either direction with a large enough effect; inconclusive = small, poorly fitted or top-dose-only effect; also: potency is read from the fitted curve at half-maximal effect; % is scaled to controls: 0 for no effect and ±100 for the full control effect
#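 Human TRβ ligand-binding domain (0.6 uM) and Texas Red SRC2 peptide (20 nM) in Tris buffer with 1 uM T3 and 5% DMSO were incubated with pinned compound for 5 hr at ambient temperature. Total fluorescence was computed as S + 2P (555/632 nm).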
# Eya2 inh: qHTS Assay for Inhibitors of the Phosphatase Activity of Eya2; Protein phosphatase EYA2 (Homo sapiens), O00167; recombinant Eya2, OMFP fluorescence dephosphorylation (OMFP is methylfluorescein phosphate); Potency, µM (titrated, usually from 76.9 µM), for inactives: top-dose activity, negative = inhibition, actives largely listed as inhibitors; 330,000 compounds, 0.006% hits; AID 488837, 2010; also: potency is read from the fitted curve at half-maximal effect; % is scaled to controls: 0 for no effect and ±100 for the full control effect
#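 Eya2 (0.2 uM) preincubated 10 min at ambient with compound, then OMFP substrate added at 50 uM; 10 min reaction in 50 mM HEPES pH 7.5, 50 mM NaCl, 5 uM MgCl2, 0.05% BSA, 1 mM DTT. Fluorescence read at Ex 485/Em 525 nm.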
# The depositor's hits bear a star; u = inconclusive; x = no result given; [ ] = another dose, or the depositor's remark. Unless noted, calls follow the shape of the dose curve; as a rule, active = well fitted curve in the direction sought with a large enough effect; inconclusive = small, poorly fitted or top-dose-only effect, or another doubt; inactive = no such curve, though single readings can be large; an effect the other way counts as inactive or inconclusive.
SMILES,TRb-SRC2 inh,USP2a inh,TSHR antag,CBFb-RUNX1 inh,TexasRed fluor,Eya2 inh
COCCCNC(=O)C1CCN(C(=O)c2cnn(-c3ccccc3)c2-n2cccc2)CC1,2.9%,x,x,x,0.9%,x
CCOc1ccc(S(=O)(=O)Nc2ccc(-c3ccc(OC)nn3)cc2)cc1,-6.2%,x,x,x,-2.8%,x
Cc1cccc(S(=O)(=O)c2cn(C)c3cc(N4CCN(c5ccccc5)CC4)c(F)cc3c2=O)c1,u,x,x,x,56.2µM*[quencher],x
O=S(=O)(NCc1ccc(Cl)cc1)c1ccc2[nH]c3c(c2c1)CCCC3,-7.0%,x,x,x,25.1µM*[quencher],x
COc1cccc(CNC(=O)C2CCN(c3ncnc4c3nc3n4CCCCC3)CC2)c1,-9.7%,3.3%,3.8,x,20µM*[quencher],-0.4%
O=C1c2ccccc2C(=O)N1CSc1nnnn1-c1ccccc1,0.1%,-1.2%,-4.9,9.3%,1.7%,-30.9%
CC(COc1ccc(C(C)(C)C)cc1)OS(=O)OCCCl (stereo not given),-0.9%[201 µM],x,x,x,-0.1%[201 µM],x
OC[C@H]1NC[C@H](O)[C@@H](O)[C@@H]1O,5.3%,x,x,27.0%,-8.5%,x
CCC(C)NC(=O)COC(=O)c1csc2c1CCCC2 (stereo not given),u,5.0%,32.2,-6.0%,0.0004µM*[quencher],0.2%
Cc1nc2ccc(NC(=O)c3cc([N+](=O)[O-])cc([N+](=O)[O-])c3Cl)cc2s1,-22.9%,0.0%,-76.2*,-6.7%,2.9%,-1.5%
O=S(=O)(Nc1cccc(Cl)c1)c1ccc2[nH]c3c(c2c1)CCCCCC3,-15.4%,x,x,x,126µM*[quencher],x
Cc1oc(-c2ccc(C(=O)NCc3ccccc3F)cc2)nc1COc1ccccc1,5.3%,x,x,x,0.9%,x
O=C(NCc1ccccc1)C1CCN(C(=O)c2cnn(-c3ccccc3)c2-n2cccc2)CC1,-8.7%,x,x,x,31.6µM*[quencher],x
Cc1cc(O)c(C=O)c2c1C(=O)Oc1c(CO)c(O)c3c(c1O2)C(O)OC3=O (stereo not given),u,u,-47.1,x,11.2µM*[quencher],-6.6%
O=C(Nc1ccccc1N1CCOCC1)c1ccc(Cl)c(S(=O)(=O)NCc2ccco2)c1,1.4%,-0.9%,-16.6,-6.7%,0.7%,6.0%
CCc1ccccc1NC(=O)C1CCCN(c2nnc(-n3c(C)ccc3C)s2)C1 (stereo not given),-1.2%,x,x,x,-1.7%,x
COc1ccc(-c2nnc(Nc3ccc(CC(N)=O)cc3)c3ccccc23)cc1,u,4.2%,32.7,-6.7%,35.5µM*[quencher],1.8%
CC(C)c1cc(/C=C(\C#N)C(=O)NCCCc2ccccc2)cc(C(C)C)c1O,-1.8%,x,x,17.2%,-2.9%,x
CC(C)C(=O)OC(=O)C(C)C,4.7%[201 µM],x,x,x,-1.4%[201 µM],x
CC1=CC(=O)C(C(C)C)=C/C1=N/OS(=O)(=O)c1ccccc1,3.3%,0.1%,-97.6*,6.2%,-4.5%,-0.1%
Cc1ccccc1CS(=O)(=O)c1ncc(Cl)c(C(=O)Nc2ccc(F)cc2)n1,x,1.1%,-73.8*,x,x,-4.9%
CCc1ccc2occ(CC(=O)NCc3ccccc3)c2c1,5.5%,x,x,x,8.9%,x
CN1C/C(=C/c2ccc(B(O)O)cc2)C(=O)/C(=C/c2ccc(B(O)O)cc2)C1,20.1%,x,x,u,-3.0%,x
CC(C)(C)c1ccc(OCC(=O)N(Cc2ccco2)Cc2ccccc2F)cc1,0.6%,x,x,x,-1.0%,x
CCc1ccc2occ(CC(=O)Nc3ccc(OC)c(Cl)c3)c2c1,-16.8%[53 µM],x,x,x,0.0891µM*[quencher],x
SMILES,TRb-SRC2 inh,USP2a inh,TSHR antag,CBFb-RUNX1 inh,TexasRed fluor,Eya2 inh
CC(C)(C)c1ccc(-n2nc(C#N)c(Cl)cc2=O)cc1,-11.3%,-0.3%,-80.2*,-6.5%,0.4%,-6.6%
Cc1cc(C)c(OCCCn2ccnc2)c(C)c1,x,1.1%,-17.5,x,x,1.7%
CSc1nc(N)nc(SCC(=O)Nc2ccc(Cl)cc2)c1C#N,7.3%,3.0%,-44.1,0.3%,0.3%,-6.9%
CCOC(=O)C1CCN(c2nc(-c3ccc(Br)cc3)cs2)CC1,x,x,-18.9,x,x,x
CC1=C(C(=O)OCC(Cl)(Cl)Cl)N2C(=O)C(NC(=O)Cc3ccccc3)C2SC1 (stereo not given),0.1%,-12.3%,-77.2*,-29.0%,-0.1%,-9.2%
O=C(NCCN1CCOCC1)c1ccc2c(c1)N(Cc1cccc(F)c1)C(=O)c1ccccc1S2,1.9%,-0.7%,-14.4,21.0%,-1.0%,5.5%
Cc1cc(O)c(CN2CCN(c3ccc(F)cc3)CC2)c2oc(=O)cc(C)c12,-3.7%,x,x,x,-3.9%,x
Cc1ccc(CNC(=O)CN2C(=O)COc3ccc(S(=O)(=O)N4CCC(C)CC4)cc32)cc1,3.3%,x,x,x,0.2%,x
COc1cccc(CNC(=O)C2CCCN(c3ncnc4onc(-c5ccc(F)cc5)c34)C2)c1 (stereo not given),-1.5%,x,x,x,0.1%,x
Fc1ccc(CNc2ncnc3onc(-c4ccc(F)cc4)c23)cc1,-7.0%,x,x,x,-2.5%,x
Cn1cc(S(=O)(=O)c2cccc(Cl)c2)c(=O)c2cc(F)c(N3CCN(c4ccccc4)CC3)cc21,-29.8%,x,x,x,158µM*[quencher],x
CS(=O)(=O)c1ncc(Cl)c(C(=O)Nc2ccc(N3CCOCC3)cc2)n1,-16.3%,0.2%,-7.9,-21.2%,-1.2%,-15.0%
C=CCOC(=O)NC(c1ccc(F)c(F)c1)C(C(=O)CCl)C(=O)OC (stereo not given),0.2%,x,x,-3.6%,-1.8%,x
CCN(c1ccccc1)S(=O)(=O)c1ccc(NC(=O)c2nc(S(C)(=O)=O)ncc2Cl)cc1,-8.7%,-1.0%,-88.9*,x,1.78µM*[quencher],-7.1%
Cc1ccc(NC(=O)NNS(=O)(=O)c2ccc(Br)cc2)cc1,2.0%,-0.6%,1.5,-1.4%,1.2%,3.7%
